VDR inhibitor: Inhibitors of the vitamin D receptor (VDR): qHTS; Vitamin D3 receptor (Homo sapiens), P11473; VDR-SRC2-3 peptide fluorescence polarization, 2 h; Potency, µM, actives largely listed as inhibitors; 0.93% of 400,000 active
Target sequence (P11473 whole entry, looked up): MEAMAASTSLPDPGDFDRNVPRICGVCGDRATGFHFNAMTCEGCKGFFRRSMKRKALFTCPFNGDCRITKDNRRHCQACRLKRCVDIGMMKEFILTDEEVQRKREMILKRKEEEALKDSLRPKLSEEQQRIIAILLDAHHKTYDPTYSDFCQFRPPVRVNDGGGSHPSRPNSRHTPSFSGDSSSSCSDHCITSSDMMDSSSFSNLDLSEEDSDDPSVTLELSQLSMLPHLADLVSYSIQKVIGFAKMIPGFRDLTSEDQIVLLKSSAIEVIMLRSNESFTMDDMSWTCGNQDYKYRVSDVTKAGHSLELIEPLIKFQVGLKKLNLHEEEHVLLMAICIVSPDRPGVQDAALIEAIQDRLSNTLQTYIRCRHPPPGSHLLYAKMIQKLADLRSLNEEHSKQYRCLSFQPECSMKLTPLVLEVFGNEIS
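Two reagent solutions held at 4 deg C in the dark were dispensed, compounds pinned at 23 nl, and the mixture incubated 2 h at room temperature. Read-out: fluorescence polarization of VDR–SRC2-3 peptide binding.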
GRP78 ERSR act: qHTS for Inducers of the Endoplasmic Reticulum Stress Response (ERSR) in Human Glioma: qHTS; U87-MG GRP78 promoter luciferase reporter, 16 h; Potency, µM, hits mostly activators; 0.02% of 420,000 active; AID 602332, 2012; also: series mostly up to about 76 µM; nearly all actives have a fitted effect of over 35% in size
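Stably transfected U87-MG glioma cells carrying a GRP78-based luciferase sensor; 16 h compound incubation. Luminescence end-point read 10 min after Bright-Glo addition at room temperature.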
12-LOX inh: Primary qHTS assay for inhibitors of human arachidonate 12S-lipoxygenase (ALOX12): Round 2; purified 12hLO, xylenol orange hydroperoxide absorbance; Potency, µM (top dose mostly 108 µM), usual class: inhibitors; AID 1671190, 2021; Polyunsaturated fatty acid lipoxygenase ALOX12 (Homo sapiens), P18054; 1.1% of 580,000 active
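Purified human 12hLO at 150 nM in 25 mM Hepes, 0.01% Triton X-100, pH 7.0, preincubated 15 min at room temperature with compound. Reaction started with 40 uM arachidonic acid, 30 min at room temperature. Hydroperoxide measured by Fe-xylenol orange, 573/405 nm absorbance ratio.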
Sfp PPTase inh: qHTS Assay for Inhibitors of Bacillus subtilis Sfp phosphopantetheinyl transferase (PPTase) | Biochemical Sfp PPTase activity, qHTS | Potency, µM, most hits filed as inhibitors | 3.5% of 310,000 active | AID 1490, 2009;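 also: the enzyme is Sfp with the accession as filed and its product quenches rhodamine fluorescence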
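Step 1, compound plus 15 nM Sfp-PPTase, 15 min, room temperature. Step 2, add rhodamine-CoA (5 uM) and BHQ-2-YbbR (12.5 uM). Step 3, read 525/598 nm fluorescence at 0 and 30 min.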
G9a block: qHTS Assay for Inhibitors of Histone Lysine Methyltransferase G9a; Histone-lysine N-methyltransferase EHMT2 (Homo sapiens), Q96KQ7; G9a H3K9 monomethylation, AlphaScreen, 2 h; Potency, µM (top dose mostly 102 µM), actives largely listed as inhibitors; 8.8% of 350,000 active; also: nearly all actives have a fitted effect of over 75% in size
Target sequence (Q96KQ7 913-1193 limits assumed): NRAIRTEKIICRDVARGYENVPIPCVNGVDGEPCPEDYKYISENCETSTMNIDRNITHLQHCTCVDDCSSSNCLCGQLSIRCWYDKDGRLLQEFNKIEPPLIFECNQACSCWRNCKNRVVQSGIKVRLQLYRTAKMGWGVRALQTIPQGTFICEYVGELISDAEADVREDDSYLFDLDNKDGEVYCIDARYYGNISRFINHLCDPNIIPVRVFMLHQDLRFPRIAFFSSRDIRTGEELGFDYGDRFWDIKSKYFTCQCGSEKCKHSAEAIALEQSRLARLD
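Compounds were preincubated with 20 nM G9a for 15 min, after which biotinylated H3K9 peptide (500 nM) and SAM (20 uM) started a 2 h room-temperature reaction. Monomethylated product was quantified by antibody-based AlphaScreen chemiluminescence.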
Large screens that a line does not name were inactive. This excerpt belongs to a sample that is enriched for hits. Calls follow the shape of the dose curve; as a rule, active = well fitted curve in the direction sought with a large enough effect; inconclusive = small, poorly fitted or top-dose-only effect, or another doubt; inactive = no such curve, though single readings can be large; an effect the other way counts as inactive or inconclusive.

Cc1ccc(OCC(=O)NC(C)c2ccccc2)cc1 (configuration not stated)	G9a block inconclusive
CCCNC(=S)N1CCN(CC)CC1	12-LOX inh inconclusive, G9a block 10µM
CCCCc1noc(CN2CCc3cc(OC)c(OC)cc3C2CC(=O)OC)n1 (configuration not stated)	none (no result: VDR inhibitor, GRP78 ERSR act, Sfp PPTase inh, G9a block)
CCCc1nc2c3ccccc3ccn2c1Cc1ccc(C)cc1	12-LOX inh inconclusive (no result: VDR inhibitor, Sfp PPTase inh, G9a block)
COc1ccc(-c2noc(Nc3cc(C)ccc3OC)n2)cc1	none (no result: VDR inhibitor, GRP78 ERSR act, Sfp PPTase inh, G9a block)
O=C(Nc1ccc2oc(-c3ccc(F)cc3)cc(=O)c2c1)c1cccs1	none (no result: VDR inhibitor, GRP78 ERSR act, Sfp PPTase inh, G9a block)
Cc1cc2nc3c(=O)n(CCc4ccccc4)c(=O)[nH]c3nc2cc1N	12-LOX inh inconclusive, Sfp PPTase inh 7.9µM
O=C1c2ccccc2NC(c2cccc([N+](=O)[O-])c2)N1CCc1ccccc1 (configuration not stated)	12-LOX inh inconclusive, G9a block 45µM
O=C(O)CCn1c(SCc2cccc3ccccc23)nc2ccccc21	G9a block 14.1µM
O=C1CCN(C(=O)c2ccsc2)CCCC(c2nc(-c3cnccn3)no2)CCN1 (configuration not stated)	none (no result: VDR inhibitor, GRP78 ERSR act, Sfp PPTase inh, G9a block)
CCOc1ccc(C(c2c(O)nc(SC)[nH]c2=O)c2c(O)nc(SC)[nH]c2=O)cc1	VDR inhibitor inconclusive (no result: Sfp PPTase inh, G9a block)
Cc1nc(-c2ccccc2)n(Cc2ccc(F)cc2Cl)c(=O)c1CCO	none (no result: VDR inhibitor, GRP78 ERSR act, Sfp PPTase inh, G9a block)
S=C(c1ccc2c(c1)OCO2)N1CCCCCC1	G9a block 50µM
Cc1ccc(/C=C(/C#N)c2nc3ccccc3[nH]2)o1	none (no result: VDR inhibitor, GRP78 ERSR act, Sfp PPTase inh, G9a block)
COc1cccc(/C=N/n2c(SC)nnc2-c2ccccc2)c1O	G9a block 8.9µM
CCOC(=O)c1c(-c2ccc(OC)cc2)csc1NC(=O)CCN1CCOCC1	12-LOX inh inconclusive, Sfp PPTase inh 35.5µM, G9a block 3.55µM
CC(=O)CCc1ccc(OCCCCN2CCC(Cc3ccccc3)CC2)cc1	12-LOX inh inconclusive, Sfp PPTase inh inconclusive, G9a block 10µM
O=C1/C(=C/c2ccncc2)CCc2ccccc21	VDR inhibitor inconclusive
Cc1nn(Cc2cc(=O)oc3c(C)c(O)ccc23)c(=O)c(C#N)c1C	none (no result: VDR inhibitor, GRP78 ERSR act, Sfp PPTase inh, G9a block)
CCOC(=O)c1nc2sc(C)c(C)c2c(=O)[nH]1	none
COc1ccc(CN(C)C2CCN(C)CC2)cc1OC	12-LOX inh inconclusive, G9a block 28.2µM
CCN(CC(=O)NC)S(=O)(=O)c1cccc2cc(C)cnc12	none (no result: VDR inhibitor, GRP78 ERSR act, Sfp PPTase inh, G9a block)
COc1cc(O)cc(OC)c1OC	VDR inhibitor 44.7µM, GRP78 ERSR act inconclusive (no result: 12-LOX inh, G9a block)
CCC(C)c1ccccc1OCCn1ccnc1 (configuration not stated)	12-LOX inh inconclusive, G9a block 16µM
CCc1ccccc1NNC(=O)c1snnc1C	Sfp PPTase inh inconclusive, G9a block 2.82µM
COc1cc(/C=C/C(=O)O)cc(S(=O)(=O)Nc2ccc3nc(SC)sc3c2)c1OC	G9a block 40µM
CCc1ccc(OCCn2ccnc2)cc1	12-LOX inh inconclusive, G9a block 22µM
CCOC(=O)c1sc(NC(=O)c2ccc(S(=O)(=O)N3CCOCC3)cc2)nc1-c1ccccc1	G9a block 45µM
COc1cccc(-c2nc(NC(C)(C)C)c3ccccc3n2)c1O	Sfp PPTase inh inconclusive, G9a block inconclusive
COC(=O)c1ccccc1NC(=O)CC(=O)Nc1ccccc1C(=O)OC	none
Cc1cc(C)n(C(=O)Cc2cn3ccsc3n2)n1	Sfp PPTase inh 89.1µM, G9a block inconclusive
CCCn1nc(C(=O)OCc2cccc(Cl)c2)c2ccccc2c1=O	none (no result: VDR inhibitor, GRP78 ERSR act, Sfp PPTase inh, G9a block)
CSCCC(NC(=O)c1cccc(C)c1)C(=O)Nc1sccc1C(N)=O (configuration not stated)	G9a block 50µM
CC1(C)Cc2c(sc3c2C(=O)N(c2ccccc2)C2=NCCN23)CS1	12-LOX inh inconclusive, Sfp PPTase inh 89µM
CC(C)CCN1CCCC2(C1)NC(=O)c1ccccc1O2 (configuration not stated)	none (no result: VDR inhibitor, GRP78 ERSR act, Sfp PPTase inh, G9a block)
COc1cc(C2(c3ccc(O)c(OC)c3)C(=O)Nc3c(C)cc(Br)cc32)ccc1O	12-LOX inh 25µM (no result: Sfp PPTase inh, G9a block)
COc1ccc(CCN(C)CCCN2CC(c3ccccc3)CC2=O)cc1OC (configuration not stated)	12-LOX inh inconclusive, G9a block 50µM
O=[N+]([O-])c1c(NCCCO)cc(SCc2ccco2)c2nonc12	12-LOX inh inconclusive, Sfp PPTase inh 22µM, G9a block 8.9µM
COc1ccc(C(c2c(N)[nH]c(=S)[nH]c2=O)c2c(N)[nH]c(=S)[nH]c2=O)cc1	12-LOX inh inconclusive, Sfp PPTase inh 79µM (no result: G9a block)
COc1ccc(CCNC(=O)c2cc3c(=O)n4cccc(C)c4nc3n(Cc3ccco3)c2=N)cc1OC	G9a block inconclusive
COc1ccc(/C=N\NC(=O)c2cc(O)c(O)c(O)c2)cc1COc1ccc(C(=O)OCC(C)C)cc1	Sfp PPTase inh inconclusive, G9a block 22µM
O=C(CN1CCN(C/C=C/c2ccccc2)CC1)Nc1ccccc1C(=O)NC1CC1	Sfp PPTase inh inconclusive, G9a block 20µM
CCN1CCCC1CNC(=O)C1CCN(c2nc(Cl)nc3nc[nH]c23)CC1 (configuration not stated)	none (no result: VDR inhibitor, GRP78 ERSR act, Sfp PPTase inh, G9a block)
N#Cc1ccc(C(=O)OCC(=O)N2CCCCCC2)cc1	G9a block 22µM (no result: Sfp PPTase inh)
Cc1[nH]n(-c2ccc([N+](=O)[O-])cc2)c(=O)c1C=NCCc1ccc(S(N)(=O)=O)cc1	none
CN(c1ccc(F)cc1)S(=O)(=O)c1ccc(Cl)c(C(=O)NCC(c2ccco2)N2CCCCC2)c1 (configuration not stated)	12-LOX inh 0.79µM, G9a block 28µM (no result: Sfp PPTase inh)
Cc1ccc2ccc(S(=O)(=O)NCc3ccco3)cc2c1	12-LOX inh inconclusive, G9a block 35µM
O=C(Nc1ccc(-c2nccs2)cc1)C1CCCN1C(=O)c1cccs1 (configuration not stated)	none (no result: VDR inhibitor, GRP78 ERSR act, Sfp PPTase inh, G9a block)
O=C(c1ccc(Br)cc1)C(CN1CCOCC1)c1ccccc1 (configuration not stated)	VDR inhibitor 40µM
O=C(O)c1ccc(/C=N/NC(=O)C2CC2)cc1	none (no result: VDR inhibitor, GRP78 ERSR act, Sfp PPTase inh, G9a block)
O=C(CN1CCCc2c(F)cc(F)cc21)Nc1cccc2nsnc12	none (no result: VDR inhibitor, GRP78 ERSR act, Sfp PPTase inh, G9a block)
COc1cc2ccccc2cc1C(=O)OCc1ccc(C#N)cc1	none (no result: VDR inhibitor, GRP78 ERSR act, Sfp PPTase inh, G9a block)

Bioassay records: PubChem, National Center for Advancing Translational Sciences (NCATS)
